This is part of a sample that, as a whole, favours compounds with a hit. Of some 83,000 tested, about 20% had one in any assay.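 48-hour exposure, single concentration, 96-well plates; percent growth endpoint where 0 means no net growth. Active: below 10.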 Activity calls are given as the source filed them.

This test relates to SK-MEL-28 melanoma. As to the kind of experiment: NCI-60 one-dose screen, 48 h (100 = growth as untreated, 0 = no growth, -100 = all killed). To be noted: 10 µM unless noted.
Take `COc1cc(C2CC(=O)Nc3c2cnn3C)cc(OC)c1OC` (configuration not stated): the growth is 119% (inactive).

For the compound `C=C(c1ccc(C(=O)NCCCn2ccnc2)cc1)c1cc2c(cc1C)C(C)(C)CCC2(C)C`, the growth was 6.96% (active).

`CCCCCCCCCCCCNC(=O)N[C@H](C(=O)N[C@H]1/C=C/CCNC(=O)/C=C/[C@H](C)NC1=O)C(C)C`: the growth is -70.2% (active).

For the compound `C=C(C)[C@@H]1CC[C@]2(C(=O)NS(=O)(=O)c3ccccc3)CC[C@]3(C)[C@H](CC[C@@H]4[C@@]5(C)CC[C@H](OC(=O)NS(=O)(=O)c6ccccc6)C(C)(C)[C@@H]5CC[C@]43C)[C@@H]12`, the growth was -16.3% (active).

Turning to `FC(F)(F)c1cc(-c2nnc3n2N=C(Cl)CS3)cc(C(F)(F)F)c1`, the growth is 134% (inactive).

On to `Cc1cc(-c2ccccc2)on1`, for which the growth is 109% (inactive).

Regarding `CNC(=O)c1c(NC(=O)c2cccc(C(F)(F)F)c2)sc2c1CCC(=O)C2`, the growth was 7.1% (active).

Turning to `COc1ccccc1/C=C/C(=O)CCC(=O)O`, the growth was 110% (inactive).

As to `CCc1c(C)c2ccc(O)c(-c3cc(-c4ccccc4)c(C#N)c(=O)[nH]3)c2oc1=O`, the growth is 107% (inactive).

In the case of `O=C1OCC2=C1C(c1ccccc1)c1cc3c(cc1N2CCO)OCO3` (configuration not stated), the growth is 50.5% (inactive).

As for `CCCCCCCCCCCCNC(=O)N[C@H](C(=O)N[C@H]1/C=C/OCCNC(=O)/C=C/[C@H](C(C)C)NC1=O)C(C)C`, the growth is 46.3% (inactive).

As to `COc1ccc(-n2nc(C(=O)Nc3ccc(F)cc3)nc2-c2cc(OC)c(OC)c(OC)c2)cc1`, the growth was 119% (inactive).

On to `COc1ccc2c(c1)OC1=C(C(=O)OC1)C2c1cc(OC)c2c(c1)OCCO2` (configuration not stated), for which the growth was 45.4% (inactive).

Take `O=S1(=O)NCCN1CCNc1nccc(-c2c(-c3cccc(O)c3)nc3sccn23)n1`: the growth was 31.3% (inactive).

As for `O=C(CC(=O)C(F)(F)C(F)(F)C(F)(F)F)c1cc2ccccc2o1`, the growth was 105% (inactive).

On to `CC(C)(C)c1ccc(C(=O)Nc2sc3cc(O)ccc3c2C(N)=O)cc1`, for which the growth was 87.5% (inactive).

Turning to `CC1=CCC2C1CC=C(C)C(CC[C@H]1[C@@](C)(O)CCC3OC(C)(C)[C@H](OC(=O)c4ccccc4)CC[C@@]31C)C2(C)C` (some centres not stated), the growth was 109% (inactive).

Turning to `CC(=O)C1CCC2C3CC(C)=C4CC(O)CCC4(C)C3CCC12C` (configuration not stated), the growth was 105% (inactive).

Consider `CCN(CCC#N)c1ccccc1`, for which the growth is 113% (inactive).

For the compound `O=S1(=O)NCCCN1CCNc1nccc(-c2c(-c3cccc(O)c3)nc3sccn23)n1`, the growth was 24% (inactive).

On to `COc1ccc(-c2conc2-n2nc(-c3ccccc3)nc2-c2ccccc2)cc1`, for which the growth is 108% (inactive).

Consider `COc1ccccc1CNCCCN1C(=O)c2ccc3c4c(ccc(c24)C1=O)C(=O)N(CCCCNCCCN)C3=O`, for which the growth is -19.4% (active).

`Cc1ccc(C(=O)CC(=O)C(F)(F)C(F)(F)C(F)(F)F)s1`: the growth is 110% (inactive).

With `O=C1CCCN1C(O)CCN(Cc1ccccc1)Cc1ccc(Cl)cc1` (configuration not stated), the growth is 115% (inactive).

For `CCOC(=O)C1=C(C)NC(=S)NC1c1ccccc1` (configuration not stated), the growth was 112% (inactive).

For the compound `CCOC(=O)C1=C(C(=O)OCC)N(c2cc(OC)c(OC)c(OC)c2)C(N)=C(C#N)C1c1cc(=O)[nH]c2ccccc12` (configuration not stated), the growth is 114% (inactive).

`CC(=O)Nc1ccc(/C=N/N2CCCCCC2)cc1`: the growth is 103% (inactive).

As for `CCOC(=O)c1cnc(SCC)nc1SC#N`, the growth was 108% (inactive).

As to `COc1cc(OC)c(C(=O)/C=C/c2cccc(OC(C)=O)c2)cc1CC=C(C)C`, the growth was 67.8% (inactive).

In the case of `COc1cc2ccc(C(C)=O)cc2cc1OC`, the growth was 131% (inactive).

On to `CN1CCCN(CCNc2nccc(-c3c(-c4cccc(O)c4)nc4sccn34)n2)S1(=O)=O`, for which the growth is 18.1% (inactive).

Turning to `CCOC(=O)c1ccc2c(c1)[n+](=O)c(C(=O)c1ccc3ccccc3c1)c(C(F)(F)F)n2[O-]`, the growth is -96.3% (active).

These data come from PubChem BioAssay (NCI).
